# Screens deposited in PubChem by several laboratories.
# Most compounds without a hit are left out; they make up all but 4% or so of the library.
# RecA intein inh – inhibitors of M. tuberculosis RecA intein splicing; P9WHJ3; cell-free RecA intein splicing, fluorescence; inhibition, % (concentration not given with the values); hit rate 0.75% among 290,000; in the data active = inhibition above about 30%; inconclusive = no clear call, values can overlap the other calls
# Mtb betalactam – beta-lactam sensitization of Mtb H37Rv. M. tuberculosis H37Rv growth with meropenem, percent inhibition. inhibition, % at 25 µM. hit rate 0.27% among 330,000. AID 434955; call rule not given here;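 also: growth measured after seven days incubation then overnight dye step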
# Rv3671c inh – inhibits the M. tuberculosis serine protease Rv3671c; P9WHR9; inhibition, % at 5.96 µM; hit rate 0.048% among 320,000; AID 2606; in the data active = inhibition above about 38%;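 also: extracellular domain of Rv3671c used as enzyme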
# FBA Mtb inh – inhibits M. tuberculosis FBA enzyme; purified M. tuberculosis FBA, fluorescence read-out; inhibition, % at 1 µM; hit rate 2.3% among 360,000; AID 588726; in the data active = inhibition above about 27%
# Target sequence (P9WQA3 whole entry, looked up): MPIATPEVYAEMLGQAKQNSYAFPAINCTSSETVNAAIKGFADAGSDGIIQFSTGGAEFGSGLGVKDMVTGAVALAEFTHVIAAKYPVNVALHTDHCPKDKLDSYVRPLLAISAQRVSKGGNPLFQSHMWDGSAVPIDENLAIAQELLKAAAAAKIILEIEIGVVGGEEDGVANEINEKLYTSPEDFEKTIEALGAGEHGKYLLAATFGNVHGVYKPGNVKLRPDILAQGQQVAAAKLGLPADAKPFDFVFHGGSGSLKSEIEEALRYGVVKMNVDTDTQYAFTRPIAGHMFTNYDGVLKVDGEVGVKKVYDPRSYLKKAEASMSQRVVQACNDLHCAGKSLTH
# GDH-TPI counter – inhibits GDH-TPI coupling enzymes, artifact for Mtb FBA screen | GDH-TPI coupled enzyme counterscreen, NADH absorbance | inhibition, % at 4.8 µM | hit rate 1.2% among 360,000; in the data active = inhibition above about 30%
# UGM FP inh – blocks M. tuberculosis UGM enzyme; P9WIQ1; purified UGM, fluorescence polarization probe displacement; inhibition, % at 10 µM; hit rate 0.06% among 320,000; AID 504406; in the data active = inhibition above about 10%, passing the limit was not always enough; inconclusive = no clear call, values can overlap the other calls
# Hits are given with their value; - = inactive; ? = inconclusive; . = not tested or not shown; + = active, no number.
SMILES,RecA intein inh,Mtb betalactam,Rv3671c inh,FBA Mtb inh,GDH-TPI counter,UGM FP inh
COc1ccccc1OC(=O)Oc1ccccc1OC,.,.,.,-,-,.
OC[C@@H]1CN(CCc2ccccc2)C[C@H](n2cnc3c(NCc4ccc(F)cc4)ncnc32)O1,.,.,.,-,-,.
CC(C)c1ccc(NC(=O)CN2C(=O)COc3ccc(S(=O)(=O)N4CCOCC4)cc32)cc1,-,-,-,-,-,-
COc1ccc(/C=C/c2ccncc2)cc1,-,-,-,-,-,-
CC(C)(C)OC(=O)N[C@H](C(=O)OC(C)(C)C)c1ccc2ccccc2c1,.,-,-,-,-,-
O=C(O)Cn1cc(/C=N/NC(=O)c2cc3cc(Br)ccc3o2)c2ccccc21,-,-,-,-,48,-
CCCS(=O)(=O)NC(=O)C1(C)CCCN(C(=O)c2cc(OC)ccc2Br)C1 (stereo unspecified),.,.,.,-,-,.
CN(C)CCCNC(=O)/C(=C\C=C\c1ccccc1)NC(=O)c1ccc([N+](=O)[O-])cc1,-,-,-,-,33.7,-
CC(=O)C1=C(C)OC(N)=C(C#N)C1c1cccnc1 (stereo unspecified),-,-,-,-,-,-
COc1ccc(-c2cc(C(=O)N3CCCCCC3)c3ccccc3n2)cc1,.,.,.,150,-,.
CC1(c2ccncc2)Nc2ccccc2-c2nc3ccccc3n21 (stereo unspecified),-,-,-,158,-,-
COc1cc(-c2cc(NC=O)c3ncc(-c4cccc(C(=O)N(C)C)c4)n3c2)cc(OC)c1OC,.,.,.,-,-,.
COc1ccc(CNc2nc3nc(C)c(Cl)c(C)n3n2)cc1,-,-,-,-,-,-
COc1ccc(C(=O)/C=C/c2ccc(O)cc2)cc1,-,-,-,-,31,-
CCNC(=O)C1(C)CCN(C(=O)c2ccc(-c3ccccc3)cc2)C1 (stereo unspecified),.,.,.,-,-,.
Cc1ccc(N2CCN(S(=O)(=O)c3ccc4oc(=O)ccc4c3)CC2)cc1Cl,-,-,-,-,-,-
CCOC(=O)Cn1cc(/C=N/NC(=O)c2ccc(C#N)cc2F)c2ccccc21,-,-,-,-,34,-
COc1cccc(CC(=O)OCC(=O)NNC(=O)c2ccc(Br)cc2)c1,.,-,-,-,-,-
COC(=O)/C=C1\SC(=NC(=O)c2ccc(-c3ccccc3)cc2)NC1=O,.,-,-,-,-,-
O=C(c1ccco1)n1c(=S)nc2ccccn21,-,-,-,-,52.0,-
CCOC(=O)N/N=C/c1ccc(N(CC)CC)cc1O,-,-,-,-,41,-
O=C(N/N=C/c1ccc([N+](=O)[O-])o1)c1cc(-c2ccc(-c3ccccc3)cc2)nc2ccccc12,-,-,-,-,-,-
O=C(N/N=C/c1ccc2c(c1)OCO2)/C(=C/c1ccc2c(c1)OCO2)NC(=O)c1ccccc1,-,-,-,-,55,-
O=C(Nc1ccc(Cl)c(Cl)c1)C1CCCCC1,.,-,-,-,-,-
CC(C)C[C@H](N)c1nnc(S(=O)(=O)Cc2ccc(F)cc2)o1,34,-,-,-,-,-
SMILES,RecA intein inh,Mtb betalactam,Rv3671c inh,FBA Mtb inh,GDH-TPI counter,UGM FP inh
Cc1ccccc1Nc1c([N+](=O)[O-])cncc1[N+](=O)[O-],-,-,-,-,-,-
Cc1c(C)n2c3c(cccc13)CC2,-,-,-,-,-,-
COc1ccc(C2=NOC(Cn3nc(-c4ccccc4)cc3C(=O)NCc3ccccc3OC)C2)cc1 (stereo unspecified),.,-,-,-,-,-
CNc1oc(-c2ccc(Cl)cc2)nc1C#N,-,-,-,+,-,-
COc1ccc(Cc2nnc(SCC(=O)Nc3ccccc3C)n(N)c2=O)cc1,-,-,-,-,-,-
O=C(N/N=C/c1ccc(N2CCOCC2)cc1)c1ccc(NS(=O)(=O)c2cccs2)cc1,-,-,-,-,35,-
Cc1cccc(NC(=O)C2CCCCN2S(=O)(=O)c2ccccc2)c1C (stereo unspecified),.,-,-,-,-,-
N#Cc1c(-c2ccco2)cc(-c2ccccn2)nc1N,-,-,-,194,-,-
COc1cc([C@H]2Oc3cc([C@H]4Oc5cc(O)cc(O)c5C(=O)[C@@H]4O)ccc3O[C@@H]2CO)ccc1O,-,-,-,-,34,-
N#Cc1c(-c2ccccc2)cc2nc3ccccc3n2c1N,-,-,-,147.4,-,-
CCN(CC)c1c([N+](=O)[O-])c(=O)n(C)c2ccccc12,-,-,-,-,-,-
O=[N+]([O-])c1c(Nc2cccc(O)c2)cc(Cl)c2nonc12,-,-,-,-,-,-
N#Cc1ccc(/C=N/NC(=S)Nc2ccc(S(=O)(=O)N3CCOCC3)cc2)cc1,-,-,-,-,40,-
Cc1ccccc1-c1ccc(C=Nc2c(C)n(C)n(-c3ccccc3)c2=O)o1,-,-,-,-,33.3,-
N=c1oc2ccccc2cc1C(=O)Nc1ccccc1,-,-,-,-,-,-
COc1ccc(-c2cnc(C(O)c3ccc(C(C)(C)C)cc3)[nH]2)cc1 (stereo unspecified),.,.,.,-,-,.
Cc1c(C(=O)OCC(=O)N2CCC(C)CC2)oc2ccccc12,-,-,-,-,-,-
O=C(O)COc1ccccc1C(Nc1cccnc1)c1cc(Cl)c2cccnc2c1O (stereo unspecified),41,.,.,-,-,.
O=C(Nc1ccc([N+](=O)[O-])cc1)N1CCCCCC1,-,-,-,-,-,-
Cc1cccc(OCC(=O)Oc2ccc(Cl)cc2)c1,34.4,-,-,-,-,-
Cc1ccccc1NC1=C(Cl)C(=O)OC1OC(=O)c1ccco1 (stereo unspecified),43,-,-,-,-,-
CC(=O)Oc1ccccc1/C=C/c1ccc2ccccc2[n+]1C,-,-,-,-,31,-
COc1ccc(OC)c(C=NNC(=O)NN=Cc2cc(OC)ccc2OC)c1,.,.,.,-,-,.
N#C/C(=N\Nc1ccc(F)cc1)C(=N)N1CCCCCC1,-,-,-,-,-,-
COc1ccccc1N1CCN(C(=O)CSc2nc(-c3ccco3)cc(C(F)(F)F)n2)CC1,-,-,-,-,31.7,-
CN1CCN(C(c2ccc(F)cc2)c2ccc3cccnc3c2O)CC1 (stereo unspecified),.,.,.,-,-,.
CCN(Cc1ccccc1)CC(O)COC(c1ccc(OC)cc1)c1ccc(OC)cc1 (stereo unspecified),-,-,-,-,-,-
